{
  "source": "PubChem BioAssay (EPA / NIEHS)",
  "note": "Inconclusive results are not listed. Calls of active or inactive are those of the source. Rule for the calls: active = hit-call score of the fitted dose curve at least 0.9, where 1 is the maximum; inconclusive = response in the unintended direction; inactive = score below 0.9.",
  "data": [
    {"biological_target": "human Janus Kinase 2 (Jak2), JAK2 (gene 3717) (UniProt O60674)", "sequence (O60674 whole entry, looked up)": "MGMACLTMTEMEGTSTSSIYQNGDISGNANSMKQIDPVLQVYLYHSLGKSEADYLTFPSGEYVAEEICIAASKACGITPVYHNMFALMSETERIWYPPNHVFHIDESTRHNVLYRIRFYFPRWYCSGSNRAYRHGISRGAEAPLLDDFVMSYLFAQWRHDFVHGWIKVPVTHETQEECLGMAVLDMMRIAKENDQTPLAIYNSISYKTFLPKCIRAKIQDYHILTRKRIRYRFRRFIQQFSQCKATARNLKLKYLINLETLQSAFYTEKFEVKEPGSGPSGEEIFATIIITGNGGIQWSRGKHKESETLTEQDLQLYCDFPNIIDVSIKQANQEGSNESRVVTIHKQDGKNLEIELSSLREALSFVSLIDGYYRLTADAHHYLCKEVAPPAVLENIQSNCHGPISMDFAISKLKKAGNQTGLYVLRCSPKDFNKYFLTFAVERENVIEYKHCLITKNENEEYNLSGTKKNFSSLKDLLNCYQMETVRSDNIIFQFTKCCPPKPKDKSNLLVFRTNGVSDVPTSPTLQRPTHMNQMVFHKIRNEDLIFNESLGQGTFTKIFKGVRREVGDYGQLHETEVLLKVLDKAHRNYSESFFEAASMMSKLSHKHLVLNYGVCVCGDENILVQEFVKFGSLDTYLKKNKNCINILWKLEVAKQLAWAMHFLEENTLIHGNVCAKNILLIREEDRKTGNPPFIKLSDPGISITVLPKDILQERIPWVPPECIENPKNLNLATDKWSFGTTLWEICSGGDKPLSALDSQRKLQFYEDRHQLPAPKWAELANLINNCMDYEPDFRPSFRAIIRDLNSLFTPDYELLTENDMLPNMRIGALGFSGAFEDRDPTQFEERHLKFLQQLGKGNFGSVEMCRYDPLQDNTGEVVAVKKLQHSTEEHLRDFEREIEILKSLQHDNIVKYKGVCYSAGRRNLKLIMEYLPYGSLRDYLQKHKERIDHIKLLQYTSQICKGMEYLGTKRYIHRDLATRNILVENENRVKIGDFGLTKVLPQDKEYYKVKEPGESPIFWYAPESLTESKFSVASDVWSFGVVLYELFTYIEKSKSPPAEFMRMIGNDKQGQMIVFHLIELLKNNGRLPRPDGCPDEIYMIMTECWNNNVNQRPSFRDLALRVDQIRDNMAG", "assay": "NVS_ENZ_hJak2: NovaScreen (NVS) Enzymatic Assay for human Janus Kinase 2 (Jak2) (AID 2283169)", "procedure,_shortened": "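Cell-free recombinant human JAK2 enzyme activity assay, fluorescence/electrophoretic mobility shift read 1 h after dosing. Screened in duplicate at 25 uM, then concentration-response up to 50 uM; activity as signal loss relative to DMSO.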", "values": [
      {"smiles": "O=C(O)C(F)(F)C(F)(F)C(F)(F)C(F)(F)C(F)(F)F", "outcome": "inactive"},
      {"smiles": "O=S(=O)(O)C(F)(F)C(F)(F)C(F)(F)C(F)(F)C(F)(F)C(F)(F)F", "outcome": "inactive"},
      {"smiles": "CC(C)C(=O)OCC(C)(C)C(OC(=O)C(C)C)C(C)C", "note": "(configuration not stated)", "outcome": "inactive"},
      {"smiles": "Cc1cc2c3c(c1)C(c1ccccc1)=N[C@@H](NC(=O)c1ccncc1)C(=O)N3CC2", "outcome": "inactive"},
      {"smiles": "Clc1ccc(C(c2ccccc2Cl)C(Cl)(Cl)Cl)cc1", "note": "(configuration not stated)", "outcome": "inactive"}
    ]},
    {"biological_target": "human c-Jun N-terminal Kinases (JNK2), MAPK9 (gene 5601) (UniProt P45984)", "sequence (P45984 whole entry, looked up)": "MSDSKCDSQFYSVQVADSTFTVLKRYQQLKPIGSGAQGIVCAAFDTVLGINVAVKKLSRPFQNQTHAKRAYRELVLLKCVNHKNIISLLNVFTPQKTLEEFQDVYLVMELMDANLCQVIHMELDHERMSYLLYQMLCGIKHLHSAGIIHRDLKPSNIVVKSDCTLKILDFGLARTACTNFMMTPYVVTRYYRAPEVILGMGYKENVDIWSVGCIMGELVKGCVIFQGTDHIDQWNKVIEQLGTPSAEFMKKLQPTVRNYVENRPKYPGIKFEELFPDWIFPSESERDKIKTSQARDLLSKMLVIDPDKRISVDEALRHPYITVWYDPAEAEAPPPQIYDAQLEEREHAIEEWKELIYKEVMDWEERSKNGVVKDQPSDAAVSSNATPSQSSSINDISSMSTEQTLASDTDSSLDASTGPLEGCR", "assay": "NVS_ENZ_hJNK2: NovaScreen (NVS) Enzymatic Assay for human c-Jun N-terminal Kinases (JNK2) (AID 2283171)", "procedure,_shortened": "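Cell-free recombinant human JNK2 activity assay; fluorescent substrate and product separated by electrophoretic mobility shift, read 1 h after dosing. Primary duplicate screen at 25 uM; actives run in concentration-response up to 50 uM, relative to DMSO.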", "values": [
      {"smiles": "O=C(O)C(F)(F)C(F)(F)C(F)(F)C(F)(F)C(F)(F)F", "outcome": "inactive"},
      {"smiles": "CC1=C2C[C@H]3[C@@H](CC=C4C[C@@H](O)CC[C@@]43C)[C@@H]2CC[C@]12O[C@@H]1C[C@H](C)CN[C@H]1[C@H]2C", "outcome": "inactive"},
      {"smiles": "CC(C)C(=O)OCC(C)(C)C(OC(=O)C(C)C)C(C)C", "note": "(configuration not stated)", "outcome": "inactive"}
    ]},
    {"biological_target": "Mitogen-activated protein kinase 3 (Homo sapiens) (UniProt P27361)", "sequence (P27361 whole entry, looked up)": "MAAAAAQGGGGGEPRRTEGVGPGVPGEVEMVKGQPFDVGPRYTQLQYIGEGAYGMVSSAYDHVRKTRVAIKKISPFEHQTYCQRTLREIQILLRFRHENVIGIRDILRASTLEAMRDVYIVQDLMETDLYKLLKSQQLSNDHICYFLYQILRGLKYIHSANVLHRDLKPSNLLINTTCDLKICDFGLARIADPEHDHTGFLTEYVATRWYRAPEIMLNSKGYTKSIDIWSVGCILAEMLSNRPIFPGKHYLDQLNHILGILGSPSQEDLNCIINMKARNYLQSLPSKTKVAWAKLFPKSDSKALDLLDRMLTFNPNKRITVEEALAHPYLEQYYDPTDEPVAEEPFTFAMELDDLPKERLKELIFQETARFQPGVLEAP", "assay": "NVS_ENZ_hMAPK3: NovaScreen (NVS) Enzymatic Assay for human Mitogen-Activated Protein Kinase 3 (MAPK 3) (AID 2283177)", "procedure,_shortened": "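Cell-free enzymatic assay with recombinant protein and specific substrate; fluorescence and electrophoretic mobility shift read-out 1 h after dosing. Primary screen duplicate at 25 uM; actives then run in concentration-response up to 50 uM, loss of signal versus DMSO.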", "values": [
      {"smiles": "ClC1=C(Cl)[C@]2(Cl)[C@@H]3[C@@H](Cl)[C@H]4O[C@H]4[C@@H]3C1(Cl)C2(Cl)Cl", "outcome": "inactive"},
      {"smiles": "Cc1cccc([N+](=O)[O-])c1", "outcome": "inactive"},
      {"smiles": "CC#Cc1cc(C)nc(Nc2ccccc2)n1", "outcome": "inactive"},
      {"smiles": "O=S(=O)(O)C(F)(F)C(F)(F)C(F)(F)C(F)(F)C(F)(F)C(F)(F)F", "outcome": "inactive"},
      {"smiles": "Cc1cccc(C)c1N", "outcome": "inactive"},
      {"smiles": "CC1=C2C[C@H]3[C@@H](CC=C4C[C@@H](O)CC[C@@]43C)[C@@H]2CC[C@]12O[C@@H]1C[C@H](C)CN[C@H]1[C@H]2C", "outcome": "inactive"},
      {"smiles": "CC(C)C(=O)OCC(C)(C)C(OC(=O)C(C)C)C(C)C", "note": "(configuration not stated)", "outcome": "inactive"}
    ]},
    {"biological_target": "human MAP Kinase-Activated Protein Kinase 2 (MAPKAPK2), MAPKAPK2 (gene 9261) (UniProt P49137)", "assay": "NVS_ENZ_hMAPKAPK2: NovaScreen (NVS) Enzymatic Assay for human MAP Kinase-Activated Protein Kinase 2 (MAPKAPK2) (AID 2283178)", "procedure,_shortened": "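Cell-free recombinant human MAPKAPK2 activity measured by fluorescence with electrophoretic mobility shift separation of substrate and product, 1 hr after dosing. Loss of signal versus DMSO; primary screen at 25 uM, concentration-response up to 50 uM.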", "values": [
      {"smiles": "O=S(=O)(O)C(F)(F)C(F)(F)C(F)(F)C(F)(F)C(F)(F)C(F)(F)F", "outcome": "inactive"},
      {"smiles": "CC1=C2C[C@H]3[C@@H](CC=C4C[C@@H](O)CC[C@@]43C)[C@@H]2CC[C@]12O[C@@H]1C[C@H](C)CN[C@H]1[C@H]2C", "outcome": "inactive"},
      {"smiles": "CCOCCOC(C)=O", "outcome": "inactive"},
      {"smiles": "CC(C)C(=O)OCC(C)(C)C(OC(=O)C(C)C)C(C)C", "note": "(configuration not stated)", "outcome": "inactive"}
    ]},
    {"biological_target": "human MET Proto-Oncogene, Receptor Tyrosine Kinase (MET), MET (gene 4233) (UniProt P08581)", "assay": "NVS_ENZ_hMet: NovaScreen (NVS) Enzymatic Assay for human MET Proto-Oncogene, Receptor Tyrosine Kinase (MET) (AID 2283180)", "procedure,_shortened": "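Cell-free MET kinase assay using recombinant protein and fluorescent substrate, with mobility-shift separation; read 1 h after dosing. Primary duplicate at 25 uM; actives in singleton concentration-response to 50 uM maximum. Signal loss versus DMSO.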", "values": [
      {"smiles": "CC1=C2C[C@H]3[C@@H](CC=C4C[C@@H](O)CC[C@@]43C)[C@@H]2CC[C@]12O[C@@H]1C[C@H](C)CN[C@H]1[C@H]2C", "outcome": "inactive"},
      {"smiles": "O=C(O)C(F)(F)C(F)(F)C(F)(F)C(F)(F)C(F)(F)C(F)(F)C(F)(F)C(F)(F)F", "outcome": "inactive"},
      {"smiles": "Cc1ccccc1[N+](=O)[O-]", "outcome": "inactive"},
      {"smiles": "Cc1ccc(O)c(C)c1", "outcome": "inactive"}
    ]},
    {"biological_target": "human Matrix Metalloproteinase-1 (MMP1), MMP1 (gene 4312) (UniProt P03956)", "sequence (P03956 whole entry, looked up)": "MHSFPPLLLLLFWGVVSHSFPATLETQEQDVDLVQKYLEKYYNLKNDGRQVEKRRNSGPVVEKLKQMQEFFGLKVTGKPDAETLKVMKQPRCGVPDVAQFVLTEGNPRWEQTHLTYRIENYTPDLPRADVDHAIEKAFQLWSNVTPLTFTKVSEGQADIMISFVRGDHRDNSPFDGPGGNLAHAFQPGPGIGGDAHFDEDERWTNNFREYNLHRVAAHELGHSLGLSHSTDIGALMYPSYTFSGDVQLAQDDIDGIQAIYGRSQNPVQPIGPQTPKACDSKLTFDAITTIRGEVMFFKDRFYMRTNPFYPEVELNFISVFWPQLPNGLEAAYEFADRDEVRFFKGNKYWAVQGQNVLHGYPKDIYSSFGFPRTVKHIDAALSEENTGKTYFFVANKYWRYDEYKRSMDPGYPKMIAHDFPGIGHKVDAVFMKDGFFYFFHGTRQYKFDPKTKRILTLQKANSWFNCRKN", "assay": "NVS_ENZ_hMMP1: NovaScreen (NVS) Enzymatic Assay for human Matrix Metalloproteinase-1 (MMP1) (AID 2283181)", "procedure,_shortened": "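Human MMP1 enzyme activity measured by fluorescence 1 h after dosing, cell-free, with a specific substrate. Screened in duplicate at 25 uM; hits (e.g. 30% inhibition) run in concentration-response up to 50 uM; loss of signal versus DMSO.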", "values": [
      {"smiles": "CCCCCCCCCC[N+](C)(C)CCCCCCCCCC", "outcome": "inactive"},
      {"smiles": "CC(C)(c1ccccc1)c1ccc(O)cc1", "AC50": "10.5 µM (active)"},
      {"smiles": "O=C(O)C(F)(F)C(F)(F)C(F)(F)C(F)(F)C(F)(F)C(F)(F)C(F)(F)C(F)(F)C(F)(F)F", "outcome": "inactive"},
      {"smiles": "O=NN(c1ccccc1)c1ccccc1", "outcome": "inactive"},
      {"smiles": "Oc1ccc(C(c2ccc(O)cc2)(C(F)(F)F)C(F)(F)F)cc1", "AC50": "5.26 µM (active)"}
    ]},
    {"biological_target": "human Matrix Metalloproteinase-7 (MMP7), MMP7 (gene 4316) (UniProt P09237)", "sequence (P09237 whole entry, looked up)": "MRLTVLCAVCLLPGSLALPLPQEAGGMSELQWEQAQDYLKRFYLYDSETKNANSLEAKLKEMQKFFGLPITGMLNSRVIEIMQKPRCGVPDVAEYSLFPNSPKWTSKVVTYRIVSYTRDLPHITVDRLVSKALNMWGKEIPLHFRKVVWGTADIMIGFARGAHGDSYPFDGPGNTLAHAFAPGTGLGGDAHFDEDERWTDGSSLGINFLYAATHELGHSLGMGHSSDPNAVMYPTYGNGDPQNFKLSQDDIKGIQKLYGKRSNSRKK", "assay": "NVS_ENZ_hMMP7: NovaScreen (NVS) Enzymatic Assay for human Matrix Metalloproteinase-7 (MMP7) (AID 2283183)", "procedure,_shortened": "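Cell-free fluorescence enzymatic assay read 1 h after compound addition, activity loss analyzed against DMSO. Primary duplicate testing at 25 uM; compounds meeting threshold rerun in singleton concentration-response up to 50 uM.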", "values": [
      {"smiles": "O=C(N[C@H]1CN2CCC1CC2)c1cc2ccoc2cn1", "outcome": "inactive"},
      {"smiles": "O=C(O)C(F)(F)C(F)(F)C(F)(F)C(F)(F)C(F)(F)F", "outcome": "inactive"},
      {"smiles": "O=S(=O)(O)C(F)(F)C(F)(F)C(F)(F)C(F)(F)C(F)(F)C(F)(F)F", "outcome": "inactive"},
      {"smiles": "Oc1ccc(C(c2ccc(O)cc2)(C(F)(F)F)C(F)(F)F)cc1", "outcome": "inactive"}
    ]},
    {"biological_target": "human Mitogen- and Stress-activated Protein Kinase-1 (Msk1), RPS6KA5 (gene 9252) (UniProt O75582)", "assay": "NVS_ENZ_hMsk1: NovaScreen (NVS) Enzymatic Assay for human Mitogen- and Stress-activated Protein Kinase-1 (Msk1) (AID 2283187)", "procedure,_shortened": "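Recombinant kinase with fluorescent substrate; product separated by electrophoretic mobility shift, read 1 h after dosing. Screened in duplicate at 25 uM; hits (e.g. ≥30% inhibition) tested in concentration–response up to 50 uM. DMSO baseline.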", "values": [
      {"smiles": "CC1=C2C[C@H]3[C@@H](CC=C4C[C@@H](O)CC[C@@]43C)[C@@H]2CC[C@]12O[C@@H]1C[C@H](C)CN[C@H]1[C@H]2C", "AC50": "19 µM (active)"},
      {"smiles": "O=C(O)C(F)(F)C(F)(F)C(F)(F)C(F)(F)C(F)(F)C(F)(F)C(F)(F)C(F)(F)F", "outcome": "inactive"},
      {"smiles": "CCSC(=O)N(CC)C1CCCCC1", "outcome": "inactive"}
    ]},
    {"biological_target": "human p21 Activated Kinase 4 (PAK4), PAK4 (gene 10298) (UniProt O96013)", "sequence (O96013 whole entry, looked up)": "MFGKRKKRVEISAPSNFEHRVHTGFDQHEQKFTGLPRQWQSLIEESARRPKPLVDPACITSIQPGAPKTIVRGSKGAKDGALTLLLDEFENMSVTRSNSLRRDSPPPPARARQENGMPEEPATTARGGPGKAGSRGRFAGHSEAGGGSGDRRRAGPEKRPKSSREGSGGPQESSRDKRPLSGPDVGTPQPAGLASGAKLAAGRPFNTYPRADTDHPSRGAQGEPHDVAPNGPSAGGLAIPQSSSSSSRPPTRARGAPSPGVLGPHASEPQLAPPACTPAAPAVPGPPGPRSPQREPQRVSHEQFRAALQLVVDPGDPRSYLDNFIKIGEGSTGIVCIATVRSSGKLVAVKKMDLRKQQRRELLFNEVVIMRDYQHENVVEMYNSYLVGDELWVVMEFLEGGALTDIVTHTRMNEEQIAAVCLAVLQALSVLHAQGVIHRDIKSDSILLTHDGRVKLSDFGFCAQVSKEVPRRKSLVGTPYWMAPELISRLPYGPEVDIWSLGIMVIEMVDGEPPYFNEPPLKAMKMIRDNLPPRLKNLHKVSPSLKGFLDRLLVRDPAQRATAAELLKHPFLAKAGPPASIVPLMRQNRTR", "assay": "NVS_ENZ_hPAK4: NovaScreen (NVS) Enzymatic Assay for human p21 Activated Kinase 4 (PAK4) (AID 2283189)", "procedure,_shortened": "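Cell-free recombinant human PAK4 activity assay; fluorescent substrate and product separated by electrophoretic mobility shift, read 1 h after dosing. Initially tested in duplicate at 25 uM, relative to DMSO baseline.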", "values": [
      {"smiles": "CN(C)CCO", "outcome": "inactive"},
      {"smiles": "ClC1=C(Cl)[C@]2(Cl)[C@@H]3[C@H]4C[C@H]([C@@H]5O[C@H]45)[C@@H]3[C@@]1(Cl)C2(Cl)Cl", "outcome": "inactive"},
      {"smiles": "CC1=C2C[C@H]3[C@@H](CC=C4C[C@@H](O)CC[C@@]43C)[C@@H]2CC[C@]12O[C@@H]1C[C@H](C)CN[C@H]1[C@H]2C", "outcome": "inactive"}
    ]},
    {"biological_target": "human Matrix Metalloproteinase-9 (MMP9), MMP9 (gene 4318) (UniProt P14780)", "sequence (P14780 whole entry, looked up)": "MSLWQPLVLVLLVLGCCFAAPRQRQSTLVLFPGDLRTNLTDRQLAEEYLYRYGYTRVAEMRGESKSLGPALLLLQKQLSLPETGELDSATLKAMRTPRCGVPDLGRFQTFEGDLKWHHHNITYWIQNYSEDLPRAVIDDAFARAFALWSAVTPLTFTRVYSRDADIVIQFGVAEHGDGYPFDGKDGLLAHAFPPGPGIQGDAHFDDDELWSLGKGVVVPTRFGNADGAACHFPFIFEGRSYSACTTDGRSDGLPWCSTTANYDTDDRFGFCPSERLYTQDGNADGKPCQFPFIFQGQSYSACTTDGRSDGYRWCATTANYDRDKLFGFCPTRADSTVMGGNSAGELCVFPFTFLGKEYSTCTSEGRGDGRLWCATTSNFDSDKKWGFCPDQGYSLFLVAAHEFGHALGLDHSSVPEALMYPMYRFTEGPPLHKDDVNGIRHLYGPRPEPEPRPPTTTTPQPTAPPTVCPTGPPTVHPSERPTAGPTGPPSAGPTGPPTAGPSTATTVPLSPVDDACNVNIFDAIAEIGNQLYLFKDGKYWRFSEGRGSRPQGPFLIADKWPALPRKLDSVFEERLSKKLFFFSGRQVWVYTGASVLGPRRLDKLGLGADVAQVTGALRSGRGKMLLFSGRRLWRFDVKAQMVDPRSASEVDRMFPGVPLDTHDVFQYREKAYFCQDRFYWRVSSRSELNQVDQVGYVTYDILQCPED", "assay": "NVS_ENZ_hMMP9: NovaScreen (NVS) Enzymatic Assay for human Matrix Metalloproteinase-9 (MMP9) (AID 2283190);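 note: cell-free recombinant MMP9 protease activity read by fluorescent substrate signal; active means inhibition seen as loss of fluorescence signal versus DMSO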", "procedure,_shortened": "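Inhibition was scored as loss of fluorescence signal against DMSO controls. The recombinant protease was exposed to chemicals for 1 hour before reading; initial testing used 25 uM in duplicate.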", "values": [
      {"smiles": "CC(C)C(=O)OCC(C)(C)C(OC(=O)C(C)C)C(C)C", "note": "(configuration not stated)", "outcome": "inactive"},
      {"smiles": "CO/C=C(/C(=O)OC)c1ccccc1COc1cccc(C(F)(F)F)n1", "outcome": "inactive"},
      {"smiles": "CCCCCCCCCc1ccc(O)cc1", "outcome": "inactive"},
      {"smiles": "Sc1ccccc1", "AC50": "4.12 µM (active)"}
    ]},
    {"biological_target": "human Phosphodiesterase 4A1 (PDE4A1), PDE4A (gene 5141) (UniProt P27815)", "sequence (P27815 whole entry, looked up)": "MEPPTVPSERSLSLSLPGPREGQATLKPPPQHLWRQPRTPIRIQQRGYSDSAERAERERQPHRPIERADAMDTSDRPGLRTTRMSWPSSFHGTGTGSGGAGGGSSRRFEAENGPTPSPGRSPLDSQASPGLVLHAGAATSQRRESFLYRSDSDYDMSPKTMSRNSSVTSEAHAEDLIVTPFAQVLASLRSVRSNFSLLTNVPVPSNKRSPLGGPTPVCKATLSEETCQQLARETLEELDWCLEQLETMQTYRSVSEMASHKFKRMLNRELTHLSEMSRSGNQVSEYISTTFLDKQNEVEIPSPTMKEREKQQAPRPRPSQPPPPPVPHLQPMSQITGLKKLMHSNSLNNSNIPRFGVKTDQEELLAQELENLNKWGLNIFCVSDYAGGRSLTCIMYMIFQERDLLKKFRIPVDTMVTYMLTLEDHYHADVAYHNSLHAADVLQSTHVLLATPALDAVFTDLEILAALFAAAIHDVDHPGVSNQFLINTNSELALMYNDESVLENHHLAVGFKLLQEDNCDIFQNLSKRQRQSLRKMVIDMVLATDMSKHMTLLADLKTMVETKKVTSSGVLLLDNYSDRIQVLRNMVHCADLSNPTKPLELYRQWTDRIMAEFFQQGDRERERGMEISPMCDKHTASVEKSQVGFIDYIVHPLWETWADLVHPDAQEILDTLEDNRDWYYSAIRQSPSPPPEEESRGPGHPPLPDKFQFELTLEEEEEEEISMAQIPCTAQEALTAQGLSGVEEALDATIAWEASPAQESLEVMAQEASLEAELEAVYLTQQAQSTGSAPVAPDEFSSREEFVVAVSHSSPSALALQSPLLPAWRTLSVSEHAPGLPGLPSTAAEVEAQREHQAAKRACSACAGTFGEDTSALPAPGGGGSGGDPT", "assay": "NVS_ENZ_hPDE4A1: NovaScreen (NVS) Enzymatic Assay for human Phosphodiesterase 4A1 (PDE4A1) (AID 2283191)", "procedure,_shortened": "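Cell-free recombinant human PDE4A1 with fluorescent substrate; product separated by electrophoretic mobility shift, 1 h. Screened at 25 uM, then up to 50 uM in concentration-response; loss of signal fitted against DMSO.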", "values": [
      {"smiles": "O=S(=O)(O)C(F)(F)C(F)(F)C(F)(F)C(F)(F)C(F)(F)C(F)(F)F", "outcome": "inactive"},
      {"smiles": "CC1=C2C[C@H]3[C@@H](CC=C4C[C@@H](O)CC[C@@]43C)[C@@H]2CC[C@]12O[C@@H]1C[C@H](C)CN[C@H]1[C@H]2C", "outcome": "inactive"},
      {"smiles": "CCCN(CCC)N=O", "outcome": "inactive"},
      {"smiles": "CCNc1nc(NC(C)C)nc(SC)n1", "AC50": "2.15 µM (active)"},
      {"smiles": "Cc1cc2c3c(c1)C(c1ccccc1)=N[C@@H](NC(=O)c1ccncc1)C(=O)N3CC2", "AC50": "1.36 µM (active)"}
    ]}
  ]
}
